# High-throughput results from PubChem.
# ROS inducer – ROS inducers in U2OS cancer cells, primary screen, cell-based, H2DCF-DA fluorescence; U2OS ROS induction; ROS induction (% of piperlongumine), % at 10 µM; 46,000 tested, 2% active; in the data active = ROS induction above about 79%, passing the limit was not always enough
# A number is an active result; i = inactive. Only a selection was taken, and hits are over-represented in it overall.
SMILES,ROS inducer
C=C(C)C(=O)O[C@H]1[C@H]2C(=C)C(=O)O[C@@H]2C[C@@H](C)[C@@H]2O[C@@H]2C(=O)[C@](C)(O)[C@@H]1OC(=O)C(=C)C,i
C=CCOC(=O)[C@@H]1[C@H]2C(=O)O[C@H](c3ccccc3)[C@H](c3ccccc3)N2[C@H](c2ccc(OCCOC(=O)[C@@H]3C[C@@H]4C(=O)N[C@@H](Cc5ccccc5)C(=O)N4[C@@H]3c3cccc(OCCO)c3)cc2)[C@@]12C(=O)Nc1ccc(I)cc12,i
O=C1O[C@H](c2ccccc2)[C@H](c2ccccc2)N2[C@H]1[C@@H](C(=O)NC[C@H](O)c1ccccc1)[C@]1(C(=O)Nc3ccccc31)[C@H]2c1ccc(O)cc1,i
O=C(c1cc(-c2ccc(F)cc2)no1)N1CCOCC1,i
C[C@@H]1CN([C@@H](C)CO)C(=O)Cc2cc(NS(=O)(=O)c3cn(C)cn3)ccc2O[C@@H]1CN(C)C(=O)Nc1ccc2c(c1)OCO2,i
Cc1cc(C)c2c(n1)sc1c(=O)n(NC(=O)Nc3ccccc3)c(C)nc12,i
COc1cc2c(cc1OC)CN(C(=O)[C@H]1[C@@H]3C(=O)O[C@@H](c4ccccc4)[C@@H](c4ccccc4)N3[C@@H](c3ccc(OCCO)cc3)[C@]13C(=O)Nc1ccc(C#CC4(O)CCCCCC4)cc13)CC2,i
CC(C)c1ccc(NCC(O)CSc2ccccc2)cc1 (stereo unspecified),i
C[C@H](CO)N1C[C@H](C)[C@H](CN(C)C(=O)NC2CCCC2)Oc2ncc(-c3cccc(C(F)(F)F)c3)cc2C1=O,122
Cc1cccc(NS(=O)(=O)c2cc(C(=O)Nc3ccccc3C(=O)N3CCOCC3)ccc2Cl)c1,i
CCc1ccc(-c2cn3c4ccccc4nc3n2CCN2CCOCC2)cc1,89
O=C(NCc1ccco1)c1cnn2c(C(F)F)cc(-c3ccccc3)nc12,193
O=C(Nc1ccccc1)C(Cc1ccccc1)N1C(=O)C2C3C=CC(C3)C2C1=O (stereo unspecified),i
Cc1ccc(S(=O)(=O)Nc2cccc3c2O[C@@H](CN(C)S(=O)(=O)c2ccc(Cl)cc2)[C@@H](C)CN([C@@H](C)CO)C3=O)cc1,i
C[C@H]1CN([C@@H](C)CO)C(=O)Cc2cc(NC(=O)Nc3ccc4c(c3)OCO4)ccc2O[C@@H]1CN(C)Cc1ccc(Cl)c(Cl)c1,i
COc1cc(OC)cc(C(=O)Nc2ccc(OCC(=O)O)cc2)c1,i
Cc1cccc(NC(=O)CCC2=NS(=O)(=O)c3cc(Br)cnc3N2)c1,i
C[C@H](CO)N1C[C@H](C)[C@@H](CN(C)C(=O)Nc2ccc(C(F)(F)F)cc2)Oc2c(NC(=O)CCCCCC(=O)Nc3ccccc3N)cccc2C1=O,i
Cc1nnc(NCCc2ccccc2)[nH]c1=O,i
C[C@@H]1CN([C@@H](C)CO)C(=O)Cc2cc(NS(C)(=O)=O)ccc2O[C@@H]1CN(C)Cc1ccc(Cl)c(Cl)c1,104
CCOC(=O)c1c2c(n3ccccc13)C(=O)c1ccccc1C2=O,210
CC(C)NC(=O)N(C)C[C@@H]1Oc2ncc(/C=C/c3ccccc3)cc2C(=O)N([C@H](C)CO)C[C@@H]1C,i
Cn1c(C(=O)NCCCN2CCCC2=O)cc2sccc21,i
C[C@H]1CN([C@@H](C)CO)C(=O)Cc2cc(NC(=O)c3ccncc3)ccc2O[C@H]1CN(C)S(=O)(=O)c1ccc(Cl)cc1,i
C[C@H](CO)N1C[C@H](C)[C@H](CN(C)C(=O)NC2CCCCC2)Oc2c(NC(=O)Nc3ccccc3)cccc2C1=O,i
SMILES,ROS inducer
C[C@@H]1CN([C@@H](C)CO)C(=O)c2cc(NC(=O)C3CC3)ccc2O[C@H]1CN(C)C(=O)Nc1ccccc1,i
C[C@@H]1CN([C@H](C)CO)C(=O)c2cc(NC(=O)CCN3CCOCC3)ccc2O[C@@H]1CN(C)S(=O)(=O)c1ccc(F)cc1,i
CCCNS(=O)(=O)c1ccc2c(c1)OCC(=O)N2,i
COc1ccc([Si](C)(C)[C@@H]2[C@@H](CCO)O[C@]3(C(=O)N(Cc4ccc(N5CCCCC5=O)cc4)c4ccccc43)[C@H]2C)cc1,i
CCOC(=O)c1c(NC(=O)CSc2nc3ccccc3[nH]2)sc(C)c1C,i
C[C@H](CO)N1C[C@H](C)[C@H](CN(C)Cc2ccc(Cl)c(Cl)c2)Oc2ccc(NS(=O)(=O)c3ccc(Cl)cc3)cc2CC1=O,i
CN(C)c1nc2ccccc2c(=O)s1,i
C[C@H]1CN([C@@H](C)CO)C(=O)c2cccc(NC(=O)C3CCCCC3)c2O[C@@H]1CN(C)C(=O)Nc1ccc(F)cc1,i
C[C@@H]1CN([C@H](C)CO)C(=O)c2cccc(NC(=O)c3ccc(-c4nccs4)cc3)c2O[C@H]1CN(C)Cc1ccc(C(=O)O)cc1,i
C[C@@H]1CN([C@H](C)CO)C(=O)c2cccc(NC(=O)CCCCCC(=O)Nc3ccccc3N)c2O[C@@H]1CN(C)Cc1ccccc1,i
CN(C(=O)CSc1nc(N)c2c3c(sc2n1)CSC(C)(C)C3)c1ccccc1,122
C[C@H](CO)N1C[C@H](C)[C@H](CN(C)Cc2ccc(C(=O)O)cc2)Oc2ccc(NC(=O)Cc3cn(C)c4ccccc34)cc2C1=O,i
O=C1N(CCS(=O)(=O)c2ccccc2)Cc2ccccc2C[C@]12N=C(c1ccc(OCCCO)cc1)O[C@@H]2c1ccccc1,99
CC(C)CN(CC(C)C)C(=O)c1cc2ccccc2oc1=O,i
CC12CCC(CC(=O)c3ccccc3)(CC1)CC2,i
C[C@H]1CN([C@@H](C)CO)C(=O)CCCn2nncc2CO[C@H]1CN(C)Cc1cccc2c1OCCCO2,i
COc1ccc(CCNc2ccncn2)cc1OC,i
Cc1noc(C)c1S(=O)(=O)Nc1cccc2c1O[C@@H](CN(C)Cc1ccc(Cl)c(Cl)c1)[C@@H](C)CN([C@H](C)CO)C2=O,i
Cc1ccc(NC(=O)c2sc3ncn(CC(=O)Nc4sc5c(c4C#N)CCC5)c(=O)c3c2C)c(C)c1,i
C[C@@H]1CCCCO[C@@H](CN(C)C(=O)C2CCCCC2)[C@@H](C)CN([C@H](C)CO)C(=O)c2cc(NC(=O)Nc3ccccc3)ccc2O1,i
COc1ccc(NC(=O)N(C)C[C@H]2Oc3ccc(NC(=O)NC(C)C)cc3CC(=O)N([C@@H](C)CO)C[C@@H]2C)cc1,i
C=C1C(=O)O[C@H]2[C@H]1[C@@H](OC(=O)C(C)(O)CCl)C(OC(C)=O)/C(C(=O)OC)=C\CC[C@@]1(C)O[C@H]21 (stereo partly specified),i
CNCCC=C1c2ccccc2CCc2ccccc21,i
Cc1noc(C)c1NC(=O)Nc1ccc2c(c1)C(=O)N([C@H](C)CO)C[C@@H](C)[C@H](CN(C)Cc1ccc(C(=O)Nc3ccccc3N)cc1)O2,i
CSc1ncc(Cl)c(C(=O)Nc2sc3c(c2C(=O)NCC2CCCO2)CCC3)n1 (stereo unspecified),i
SMILES,ROS inducer
C[C@@H]1CN([C@H](C)CO)C(=O)Cc2cc(NC(=O)Cn3cnnn3)ccc2O[C@@H]1CN(C)Cc1ccc(C(F)(F)F)cc1,87
CC(=O)N1/C(=C/c2ccc(N(C)C)cc2)C(=O)c2ccccc21,151
C[C@H](CO)N1C[C@H](C)[C@H](CN(C)S(=O)(=O)c2ccc(Cl)cc2)Oc2ccc(NC(=O)c3ccncc3)cc2CC1=O,102
O=C(Nc1nc2ccc(Cl)cc2s1)C1CN(C(c2ccccc2)c2ccccc2)C1,i
C[C@]12CCC(=O)C=C1CCC1C2[C@@H](O)C[C@@]2(C)C1CC[C@]2(O)C(=O)COC(=O)CCC(=O)O (stereo partly specified),i
Cc1cc(C(=O)Nc2cccc3c2O[C@@H](CN(C)Cc2ccc(-c4ccccc4)cc2)[C@H](C)CN([C@H](C)CO)C3=O)n(C)n1,78
